The values that follow come from ChEMBL document CHEMBL4513216, “Probing the Open Global Health Chemical Diversity Library for Multistage-Active Starting Points for Next-Generation Antimalarials” (ACS Infect Dis, 2020).

Molecules are shown by their SMILES. About 2,100 (3.2%) of roughly 65,000 compounds showed an effect of 50% or more. The median lay at about -52%. Shown is part of a subset that was picked to be rich in strong results.

In this experiment the test system is Plasmodium falciparum. As to the kind of experiment: Screen against P. falciparum Asexual Blood Stage (ABS), at 5uM. The settings on record: tested at 5 uM. The format is functional, Dd2.
On to `Cc1cc(C(=O)N2CCCC(n3cncn3)C2)on1` (centres undefined), for which the INHIBITION is on record as -247%.
For `Cc1cc(-c2cnc(N3CCCC(C)C3)nc2C(C)C)on1` (centres undefined), the INHIBITION is -127%.
For `CCC(=O)N(CCC(=O)O)Cc1ccc(F)c(F)c1`, the INHIBITION is given as -62.6%.
For `Clc1cccc(N2CCC(NCc3cc[nH]n3)C2)c1` (centres undefined) the value was -39.8%; for `Cc1nn(C)cc1-c1cc(C(F)(F)F)nn1CCC#N`, -167%; for `COCCOCC(=O)NC1CCN(c2ccccn2)CC1`, -16.8%.
`Cn1cc(N2C(=O)CC[C@@H]3[C@H]2CCN3C(=O)c2cscn2)cn1`: the INHIBITION is -22.8%.
To `Cc1ccc(CN2CC[C@@H](O)[C@@H]2Cc2ccccc2)o1` belongs 51.6%.
`CCc1ccccc1Nc1noc2c1CN(C(=O)C1CCCO1)CC2` (centres undefined): the INHIBITION was 68.6%.
As to `OC1(CN2CCCCC2)CCN(c2cc(C(F)(F)F)ccn2)C1` (centres undefined), the INHIBITION is on record as 39.2%.
On to `CCc1cnc(CN(C(C)=O)C2CCN(Cc3nccn3C)C2)o1` (centres undefined), for which the INHIBITION is 51.5%.
With `COCC(=O)Nc1ccc(-c2noc([C@@H]3CCCN3C)n2)cn1`, the INHIBITION was -28.7%.
For the molecule `COCCC1COC2(CCN(C(=O)c3ccsc3)CC2)C1` (centres undefined), the INHIBITION is listed as -101%.
As to `Cc1nc(CN2CCCC(CCc3ccccc3C)C2)c[nH]1` (centres undefined), the INHIBITION is reported as 14.6%.
For `Cc1ccc(OC2(C(=O)NC(C)Cc3ccsc3)CCNCC2)cc1` (centres undefined), the INHIBITION came out at 52.5%.
`CC(=O)N1CCc2[nH]nc(C(=O)N3CCOCC3)c2C1`: the INHIBITION is recorded as -75.4%.
To `CCN(CC)CCNC(=O)c1cc(C(C)C)nc(N2CCCC2)n1` belongs -32.6%.
Regarding `COc1ccc(S(=O)(=O)N2C[C@@H]3CN(C)CCO[C@@H]3C2)cc1`, the INHIBITION is on record as 60.2%.
As to `CCn1ccnc1CN1CCN(C(C)C(=O)N2CCCC2)CC1` (centres undefined), the INHIBITION stood at -81.3%.
Consider `O=C(c1occc1CN1C(=O)Cc2ccccc21)N1CC(O)C1`, for which the INHIBITION is -89.1%.
In the case of `CCOCCN1CCN(Cc2cccc(C(=O)N(C)C)c2)CC1`, the INHIBITION is -117%.
With `COc1ccc(CN2CCOCC3(CCN(C4CCOCC4)C3)C2)cc1` (centres undefined), the INHIBITION was 61%.
In the case of `CO[C@@H]1CCN(Cc2ccc(C)o2)[C@H]1Cc1ccccc1`, the INHIBITION turned out to be -45.5%.
With `Cc1nn(C)c2cnn(Cc3ccc(C(=O)NC4CC4)cc3)c12`, the INHIBITION is listed as -60.4%.
For `COc1cn(-c2ccccc2)nc1C(=O)NCCN1CCCC(C)C1` (centres undefined) the value was -57.1%.
Consider `CCOCC(=O)NCC1CCN(Cc2ccsc2)CC1`, for which the INHIBITION is given as -90.6%.
With `COc1ccccc1N1CCC(CNS(=O)(=O)c2cccs2)C1` (centres undefined), the INHIBITION is recorded as 7.44%.
On to `CC(c1ccc(F)cc1F)N1CCN(CCC(=O)NC(N)=O)CC1` (centres undefined), for which the INHIBITION is listed as 64%.
As for `CCC1=NN2C(=N)C(=Cc3cccn3-c3cccc(Cl)c3)C(=O)N=C2S1`, the INHIBITION is -39.1%.
To `O=C(c1cc(Cl)cc2cccnc12)N1CCN(CCO)CC1` belongs 30.3%.
To `CN1CCC2(CCN(S(=O)(=O)c3ccc(-c4cnco4)s3)CC2)C1` belongs 68.4%.
For `COCC(=O)NC(C)c1sc(-c2ccccc2F)nc1C` (centres undefined) the value was -22.6%; for `COC(=O)c1ccc(CNCc2cn(C)nc2C)cc1`, -133%.
In the case of `CC1N(C)C(=O)COC12CCN(Cc1ccsc1)CC2` (centres undefined), the INHIBITION is given as -52.9%.
Turning to `Cc1cc(C)cc(CN2C[C@@H]3OCCN(CC(=O)N(C)C)[C@@H]3C2)c1`, the INHIBITION was -93.1%.
Take `CN(C)c1ncc(CNC(=O)Nc2ccc(C(F)(F)F)cc2)n1C`: the INHIBITION came to 68.3%.
To `Cc1cc(CNCC2(O)CCOCC2)ccc1F` belongs 16.2%; to `Cc1cc(C[C@@H]2CCC[C@H]2NCc2ccccc2F)on1`, -4.92%.
Turning to `CC(C)N(C)CC(=O)NCc1ccccc1N1CCN(C)CC1`, the INHIBITION is recorded as 43.8%.
Turning to `CC(C)(C)c1nnc(CN2CCCC(Cn3cncn3)C2)o1` (centres undefined), the INHIBITION is given as -204%.
For `O=C(NCCc1cccs1)[C@]12COC[C@H]1CN(Cc1ccncc1)C2`, the INHIBITION is given as -31%.
For `N#Cc1cn(C2CC2)c(=O)n(CC(O)c2ccccc2C(F)(F)F)c1=O` (centres undefined) the value was 51%; for `Cc1cc(N2CCCN(c3ccnc(C)c3)CC2)ccn1`, -86.7%; for `Cc1cc2c(cc1Cl)C=CC1(CCN(CC(=O)NC3CCCC3)CC1)O2`, 32.7%.
With `Cc1ccc(N2CCC3(CCCN(C(=O)c4cccnc4)C3)C2)nn1` (centres undefined), the INHIBITION amounted to -0.21%.
For `Cc1noc(C2CCN(C(=O)c3ccc(C(F)(F)F)nc3)CC2)n1`, the INHIBITION was determined as 57%.
For `Cc1cc(=O)n2nc(Oc3ccc(F)c(F)c3)sc2n1` the value was -13.2%; for `CN(C)CCNC(=O)CCC1CCN(C(=O)c2ccc(Cl)cc2O)CC1`, -57.2%.
As for `Cc1cc(CN2C[C@@H]3CC[C@H]2CN(C2Cc4ccccc4C2)C3)on1`, the INHIBITION amounted to 62.7%.
Take `Cn1ccnc1CN1CCC2(CC1)COCCN(c1ncccn1)C2`: the INHIBITION is recorded as -9.16%.
To `COc1ccc(CN2CCC3(CC2)CN(c2ccccn2)CCO3)cc1` belongs 62.3%; to `O=S(=O)(c1ccccc1)N1CCC2(CCCN2Cc2cccnc2)C1` (centres undefined), -12%.
With `COc1cccc(C(=O)N2C[C@@H](c3ccccc3)[C@@H]3NCCCC[C@@H]32)c1`, the INHIBITION is given as 16.7%.
With `CCOCC(=O)N1C[C@@H]2COC[C@]2(c2nc(C)no2)C1`, the INHIBITION is listed as -63.5%.
To `CC(c1ccncn1)N(C)Cc1cc2cc3c(cc2[nH]c1=O)OCO3` (centres undefined) belongs -84.5%.
To `CC(C)c1nc(C2CCCN2Cc2nnc(C3CCC3)o2)no1` (centres undefined) belongs 53.5%.
With `CN(Cc1ccccc1)c1ncccc1CNC1CCCC1`, the INHIBITION is 65.6%.
In the case of `Fc1ccc(-c2cnc(CN3CCn4c(nnc4C4CC4)C3)o2)cc1`, the INHIBITION was determined as 53.1%.
Regarding `CCCn1ncc(CN2C[C@@H]3CCCN3C[C@@H]2CCSC)c1C`, the INHIBITION was 29.3%.
As for `O=C(CC1CN(Cc2ccccc2)CCO1)NCCN1CCOCC1` (centres undefined), the INHIBITION was found to be -108%.
As for `CC(=O)N(Cc1ncc(C(C)C)o1)C1CCN(CCn2cccn2)C1` (centres undefined), the INHIBITION is -150%.
For `CN1CCN(C[C@@H]2CN(C(=O)c3ccccc3C#N)C[C@@H]2CO)CC1` the value was -106%.
For the molecule `CCOCc1ccc(CNC2=NCCCN2)cc1`, the INHIBITION amounted to 55.7%.
Turning to `CC1CCCN(Cc2csc(-c3ncccn3)n2)CC1` (centres undefined), the INHIBITION is listed as -29.2%.
Consider `CCOC(=O)C1CCN(C(=O)c2cnn(-c3ccccc3F)c2N)CC1`, for which the INHIBITION is reported as -221%.
Take `CC(C)c1nn(C)c(N(C)C)c1CNCc1ccccc1CN(C)C`: the INHIBITION worked out at 59.5%.
As for `CN(C)CC(=O)N1CC2(CCN(S(=O)(=O)c3ccccc3)C2)C1`, the INHIBITION was -21%.
Consider `CN(Cc1ccco1)[C@@H]1CN(Cc2ccccn2)C[C@@H]2CCCO[C@@H]21`, for which the INHIBITION is recorded as 31.5%.
Turning to `Cc1cc(C)cc(CN2CCN(Cc3cc(C#N)n(C)c3)CC2=O)c1`, the INHIBITION was 18.4%.
Consider `O=S(=O)(N1CCCC1)N1CC[C@H](c2ccccc2)[C@H]2NCCCC[C@H]21`, for which the INHIBITION is reported as 48.5%.
For `O=C(c1ccccc1)N1CCN(CC(O)c2ccc(F)cc2)CC1` (centres undefined), the INHIBITION is given as -120%.
As for `CC1CN(c2ncccc2C(=O)Nc2cccc3c2CCCC3)CCN1` (centres undefined), the INHIBITION is on record as 10.3%.
With `c1cc(CNCc2ccnc(N3CCOCC3)c2)c2c(c1)OCO2`, the INHIBITION is reported as -31.4%.
Regarding `Cc1ccc(-c2nc(CSCCC(=O)NC(N)=O)co2)c(C)c1`, the INHIBITION was -115%.
To `Cc1nc2ccccc2nc1CN1CCCC1Cn1cccn1` (centres undefined) belongs 69.3%; to `Cc1nc(C)c(CNC(=O)N2CCN(c3ccc(Cl)cn3)CC2)s1`, -49.6%; to `O=C(CCN1CCCC1c1cccc2c1OCCO2)N1CCOCC1` (centres undefined), -24.9%.
For `CC(Cn1cccn1)NCc1cnc(N2CCCC2)nc1` (centres undefined) the value was -141%; for `Cn1cc(CNC2CCc3c(ccc(=O)n3Cc3cccnc3)C2)cn1` (centres undefined), -48.3%.
As for `NC(=O)c1ccc(CN2C(=O)C3(CCNCC3)Nc3ccccc32)cc1`, the INHIBITION was -3.53%.
With `CNC(=O)NC(=O)CN1CCCC(Cc2ccccc2OC)C1` (centres undefined), the INHIBITION is given as -87.4%.
To `CC1(C)CC(n2cc3nc(N4CCOCC4)[nH]cc-3c2=O)CC(C)(C)N1` belongs -53.2%; to `CCOCc1nc2c(c(N(C)Cc3nonc3C)n1)CCNCC2`, 47.4%; to `CCc1nnsc1C(=O)NC1CCN(CCOc2ccc(Br)cc2)CC1`, 2.8%.
`Cc1nn(C)c(N2CCOCC2)c1CNCc1cscn1`: the INHIBITION is 56.6%.
Consider `Cn1ccnc1CN1CCCN(C(=O)CC(C2CC2)C2CC2)CC1`, for which the INHIBITION is -16.7%.
For `CCNC(=O)[C@@H]1C[C@@H](N)CN1Cc1ccc2cccc(Cl)c2n1` the value was 31.4%.
For `Cc1cccc(CN(Cc2ccccn2)Cc2ncc(C(C)(C)C)o2)c1` the value was 60.4%; for `CC(C)(C)NC(=O)c1ccn(COc2ccccc2Cl)n1`, -35.7%; for `Cc1cc(Nc2ccc(F)cn2)cc(C2CCN(Cc3ncc[nH]3)C2)n1` (centres undefined), -49.2%.
In the case of `O[C@@H]1CC(CNCC2CC2)(COc2cccnc2)C[C@@H]1O` (some centres undefined), the INHIBITION is reported as -24.8%.
For `CNc1cc(C)nc(N2C[C@@H](C(=O)O)[C@H](C3CC3)C2)n1` the value was -75.5%.
As for `CC(C)CC(NCc1cscn1)c1ccccn1` (centres undefined), the INHIBITION is reported as 32.3%.
`N[C@H]1CN(C(=O)c2ccc(Cl)cc2O)C[C@@H]1C1CC1`: the INHIBITION is 33%.
To `Cc1ccc(CN2CC[C@@H](O)[C@@H]2Cc2cnn(C)c2)o1` belongs -75.8%.
For `O=C(O)[C@@H]1CN(C(=O)Cc2ccccc2Cl)C[C@H]1C1CC1` the value was -94%.
`CNS(=O)(=O)CCCN(C)Cc1cc(C)ccc1OC`: the INHIBITION is on record as 26.6%.
As to `Cc1nn(C)c(Cl)c1CNCc1cccnc1N1CCOCC1`, the INHIBITION is reported as -69.2%.
To `CC(C)Nc1nc2c(c(N(C)C)n1)CCN(Cc1nccn1C)CC2` belongs 54.5%; to `c1cc(CN2CCC3(CCOCC3COCC3CC3)CC2)co1` (centres undefined), 14.4%; to `O=C(c1cccc2ncccc12)N1CCCC(n2ccnc2)C1` (centres undefined), -2.7%.
Consider `COc1ccccc1CNC(Cc1cccs1)c1nc(C)cs1` (centres undefined), for which the INHIBITION is reported as -11.1%.
As for `COCC(=O)N1CCC2(CCCN(Cc3cc(OC)ccc3F)C2)C1` (centres undefined), the INHIBITION is -70%.
Consider `O=C(NC1=NCCCN1c1ccc(Cl)cc1)c1cccc(Cl)c1`, for which the INHIBITION is recorded as -55.5%.
Turning to `O=S(=O)(c1ccc(Cl)s1)N1CCCn2ncnc21`, the INHIBITION is -131%.
`COc1cc(CNCc2ccc(C(C)O)cc2)cc2c1OCO2` (centres undefined): the INHIBITION is 9.88%.
Regarding `CC(=O)N1CCCC(c2ccccn2)C1` (centres undefined), the INHIBITION was -11.9%.
In the case of `O=C(NCC1CC1)[C@@H]1CCO[C@@H]2CCN(Cc3ccc(F)cc3)C[C@H]21`, the INHIBITION is given as 22.5%.
For `O=C(NCc1cc(=O)n2c(n1)CN(CC1CC1)CCC2)c1ccsc1`, the INHIBITION is given as -69.7%.
